# According to PubChem BioAssay (Tox21):
# Where “and” joins values, the source holds several entries; their conditions need not be identical. Equal entries are not always repeated. Records with an inconclusive call do not appear. Entries that show only a call come without a potency. Some compounds were tested as several samples or in several runs, with calls that do not always agree. Calls of active or inactive are those of the source. Unless noted, calls come from the whole dose curve.
# Tests used:
# [1] = Nuclear factor erythroid 2-related factor 2/antioxidant responsive element (Nrf2/ARE) small molecule agonists: qHTS cell viability counter screen in human keratinocytes (AID 1919968; active = well fitted curve in the direction sought with a large enough effect in the repeat runs; an effect the other way counts as inactive or inconclusive; note: nearly all actives have a fitted effect of over 55% in size); conditions: KeratinoSens HaCaT ARE cells viability, CellTiter-Fluor, 24 h; series mostly up to 92.4 µM
# Outline: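 Measured as CellTiter-Fluor fluorescence, this readout tracks cytotoxicity in the same wells as the ARE-luciferase screen. HaCaT reporter cells (1,500/well) received compounds after a 5 h pre-incubation and were exposed for 23 h.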
# [2] = Nuclear factor erythroid 2-related factor 2/antioxidant responsive element (Nrf2/ARE) small molecule agonists: luciferase reporter gene qHTS assay in human keratinocytes (AID 1919969); conditions: KeratinoSens HaCaT ARE-luciferase, luminescence, 24 h; series mostly up to 92.4 µM; note: nearly all actives have a fitted effect of over 35% in size; note: potency is the fitted concentration of half-maximal effect
# [3] = target: Gonadotropin-releasing hormone receptor (Homo sapiens) (UniProt P30968); experiment: Human gonadotropin-releasing hormone receptor (GnRHR) small molecule agonists, calcium flux assay in GnRHR-HEK293 cells (AID 1920063); conditions: calcium flux fluorescence, agonist mode; series mostly up to 57.6 µM; note: nearly all actives have a fitted effect of over 35% in size
# Outline: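 Fluorescence kinetics (480 nm excitation, 540 nm emission; 3 min, 1 s steps) report calcium mobilisation in human GnRHR-HEK293 cells in agonist mode. Dye incubation: 1 h, 37 C.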
# [4] = target: KiSS-1 receptor (Homo sapiens) (UniProt Q969F8); experiment: Human kisspeptin (KISS1R) small molecule agonists, calcium flux assay in KISS1R-HEK293 cells (AID 1920064; active = well fitted curve in the direction sought with a large enough effect in the repeat runs; an effect the other way counts as inactive or inconclusive); conditions: KISS1R-HEK293, calcium flux fluorescence, agonist; series mostly up to 76.8 µM
# Outline: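 Measures KISS1R agonism through calcium-sensitive dye fluorescence in stably transfected HEK293 cells, read for 3 min after pin-tool compound delivery; 15-point titrations in triplicate.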
# [5] = G protein-coupled receptor (GPCR) small molecule agonists, calcium flux assay: HEK293 wild type cell line counter screen (AID 1920065); conditions: HEK293 WT calcium flux, fluorescence, agonist mode; series mostly up to 57.6 µM
# Outline: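 Readout: fluorescence at 480 nm excitation/540 nm emission, sampled at 1 s intervals for 3 min. Cells had been cultured 18 h, then dye-loaded 1 h at 37 C before compound or ATP addition.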
# [6] = p53 small molecule agonists, cell-based qHTS assay with rat liver microsomes: qHTS cell viability counter screen (AID 1963580); conditions: p53RE-bla HCT-116 + rat microsomes, ATP viability, 16 h; series mostly up to 66 µM; note: nearly all actives have a fitted effect of over 45% in size
# Outline: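 p53RE-bla HCT-116 cells (4,000/well) rested 5 h at 37 C, then given Tox21 compounds in DMSO with rat liver microsomes (0.5 mg/mL final) plus NADPH (0.5 mg/mL final) for 16 h at 37 C. Viability read by CellTiter-Glo luminescence after 30 min at room temperature.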
# [7] = p53 small molecule agonists, cell-based qHTS assay: qHTS cell viability counter screen (AID 1963581); conditions: p53RE-bla HCT-116 viability, ATP luminescence, 16 h; series mostly up to 66 µM; note: nearly all actives have a fitted effect of over 45% in size
# Outline: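 In the same plates used for the p53 bla reporter, HCT-116 cells given compounds for 16 h at 37 C received CellTiter-Glo; luminescence was recorded 30 min later at room temperature.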
# [8] = p53 small molecule agonists, cell-based qHTS assay (AID 1963582; active = well fitted activation curve with a large enough effect in the signal ratio in the repeat runs, not every such curve was filed as active; the % refers to the signal ratio); conditions: HCT-116 p53RE-bla reporter, beta-lactamase FRET ratio, 16 h; series mostly up to 66 µM
# Outline: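 Compounds are pin-transferred in DMSO onto p53RE-bla cells and incubated 16 h at 37 C. The B/G FRET beta-lactamase substrate is then applied for 2 h at RT and fluorescence recorded.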
# [9] = target: 5-hydroxytryptamine receptor 2A (Homo sapiens) (UniProt P28223); experiment: 5-hydroxytryptamine receptor 2A (HTR2A) small molecule agonists, cell-based qHTS assay (AID 1963587); conditions: HTR2A-CHO cells, calcium flux fluorescence, agonist mode; series mostly up to 76.8 µM; note: nearly all actives have a fitted effect of over 30% in size
# Outline: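 HTR2A-CHO cells, plated 18 h at 37 C/5% CO2, dye-loaded 1 h at 37 C; compounds in DMSO added by pin tool (agonist mode). Intracellular calcium flux read as kinetic fluorescence on FDSS over 2 min at 1 s intervals.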
# [10] = target: Muscarinic acetylcholine receptor M1 (Homo sapiens) (UniProt P11229); experiment: Cholinergic receptor muscarinic 1 (CHRM1) small molecule antagonists, cell-based qHTS assay (AID 1963588); conditions: CHRM1-CHO antagonist mode, calcium flux fluorescence; series mostly up to 61.5 µM; note: nearly all actives have a fitted effect of over 40% in size
# Outline: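 CHRM1-CHO calcium-flux assay, antagonist mode. Cells were seeded 18 h, dye-loaded 1 h at 37 C and given compound for 5 min at RT, then acetylcholine was added at 50nM. FDSS fluorescence was read 3 min; 15 concentrations, three runs.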
# [11] = target: Muscarinic acetylcholine receptor M1 (Homo sapiens) (UniProt P11229); experiment: Cholinergic receptor muscarinic 1 (CHRM1) small molecule agonists, cell-based qHTS assay (AID 1963589); conditions: CHRM1-CHO cells, agonist mode, calcium flux fluorescence; series mostly up to 76.8 µM; note: nearly all actives have a fitted effect of over 35% in size
# Outline: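 Each compound was tested at 15 concentrations across three independent runs on dye-loaded CHO cells stably expressing human CHRM1, reading intracellular calcium fluorescence kinetically at 1 sec intervals.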
# [12] = cAMP Responsive Elements (CRE) small molecule agonists, cell-based qHTS assay (AID 1963590); conditions: CRE-bla HEK293T, beta-lactamase FRET ratio, 3 h; series mostly up to 92.4 µM
# Outline: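 Cell line: CRE-bla HEK 293T; medium DMEM/10% dialyzed FBS/0.1 mM NEAA/1 mM pyruvate/25 mM HEPES; 3 h compound exposure; beta-lactamase FRET readout after 2 h substrate loading at RT.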
# [13] = cAMP Responsive Elements (CRE) small molecule antagonists, cell-based qHTS assay (AID 1963591; active = well fitted inhibition curve with a large enough effect in the signal ratio in the repeat runs, not every such curve was filed as active; the % refers to the signal ratio); conditions: CRE-bla HEK293T, beta-lactamase FRET ratio; series mostly up to 92.4 µM
# Outline: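 Inhibition of NKH477-driven (0.25 uM final) CRE-beta-lactamase signal in HEK293T cells, 3 h compound exposure at 37 °C, detected by FRET substrate fluorescence.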
# [14] = target: Beta-2 adrenergic receptor (Homo sapiens) (UniProt P07550); experiment: Adrenergic beta2 receptor (ADRB2) small molecule antagonists, cell-based qHTS assay (AID 1963592); conditions: CHO-ADRB2 cells, isoproterenol-stimulated cAMP HTRF ratio, 0.5 h; series mostly up to 92.4 µM; note: nearly all actives have a fitted effect of over 50% in size
# Outline: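 Cells (CHO, stable ADRB2 overexpression) incubated 18-20hr at 37C; compounds added from DMSO; agonist mix (1nM isoproterenol, 100uM IBMX, 25uM Ro-20-1724) added; 0.5hr RT; d2-cAMP and anti-cAMP-cryptate added; 1hr RT; 665/615 nm read.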
# [15] = target: Beta-2 adrenergic receptor (Homo sapiens) (UniProt P07550); experiment: Adrenergic beta2 receptor (ADRB2) small molecule agonists, cell-based qHTS assay (AID 1963593); conditions: CHO-ADRB2 cells, cAMP HTRF, 30 min; series mostly up to 92.4 µM;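 note: CHO cells stably overexpressing human ADRB2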
# Outline: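 CHO cells stably over-expressing ADRB2 were plated overnight at 37C, then dosed with compounds plus a stimulation mix containing 100uM IBMX and 25uM Ro-20-1724 for 0.5hr at room temperature. cAMP was measured by HTRF competition, 1hr.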
# [16] = target: D(2) dopamine receptor (Homo sapiens) (UniProt P14416); experiment: Dopamine D2 receptor (DRD2) small molecule agonists, cell-based qHTS assay (AID 1963594); conditions: HEK293-DRD2 cAMP HTRF, agonist mode, 30 min; series mostly up to 92.4 µM; note: nearly all actives have a fitted effect of over 35% in size
# Outline: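 HEK293 cells stably expressing DRD2 were cultured 24 h at 37 C, then given Ro20-1724 (0.1 mM final) and compounds for 10 min at room temperature. NKH477 (200nM) was then added for 30 min. cAMP was read by HTRF.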
# [17] = target: D(2) dopamine receptor (Homo sapiens) (UniProt P14416); experiment: Dopamine D2 receptor (DRD2) small molecule antagonists, cell-based qHTS assay (AID 1963595; active = well fitted inhibition curve with a large enough effect in the signal ratio in the repeat runs, with a control signal flat; the % refers to the signal ratio); conditions: HEK293-DRD2 cAMP HTRF antagonist mode; series mostly up to 92.4 µM
# Outline: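 Readout: HTRF cAMP, cAMP-d2 competing with cellular cAMP for anti-cAMP cryptate, read after 1 h. Cells: DRD2-HEK293. Conditions: 0.1 mM Ro20-1724, 12 nM quinpirole, 200 nM NKH477, 30 min RT.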
# [18] = p53 small molecule agonists, cell-based qHTS assay with human liver microsomes: qHTS cell viability counter screen (AID 1963579); conditions: p53RE-bla HCT-116 viability, ATP luminescence, 16 h, HLM; series mostly up to 66 µM; note: nearly all actives have a fitted effect of over 45% in size
# Outline: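 Seed p53RE-bla cells at 4,000 per well; incubate 5 h at 37 C; add compound, human liver microsomes and NADPH; incubate 16 h at 37 C; add CellTiter-Glo; after 30 min at room temperature, read luminescence.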
# [19] = target: 5-hydroxytryptamine receptor 2A (Homo sapiens) (UniProt P28223); experiment: 5-hydroxytryptamine receptor 2A (HTR2A) small molecule antagonists, cell-based qHTS assay (AID 1963586); conditions: HTR2A-CHO cells, DOI-induced calcium flux, fluorescence; series mostly up to 61.5 µM; note: nearly all actives have a fitted effect of over 45% in size
# Outline: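 Antagonist-mode intracellular calcium assay: DOI (4 nM) added after 5 min compound pre-incubation at room temperature to dye-loaded HTR2A-CHO cells. Fluorescence followed for 3 min, sampled every second.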
# Chain of 5-hydroxytryptamine receptor 2A (Homo sapiens) (P28223 whole entry, looked up): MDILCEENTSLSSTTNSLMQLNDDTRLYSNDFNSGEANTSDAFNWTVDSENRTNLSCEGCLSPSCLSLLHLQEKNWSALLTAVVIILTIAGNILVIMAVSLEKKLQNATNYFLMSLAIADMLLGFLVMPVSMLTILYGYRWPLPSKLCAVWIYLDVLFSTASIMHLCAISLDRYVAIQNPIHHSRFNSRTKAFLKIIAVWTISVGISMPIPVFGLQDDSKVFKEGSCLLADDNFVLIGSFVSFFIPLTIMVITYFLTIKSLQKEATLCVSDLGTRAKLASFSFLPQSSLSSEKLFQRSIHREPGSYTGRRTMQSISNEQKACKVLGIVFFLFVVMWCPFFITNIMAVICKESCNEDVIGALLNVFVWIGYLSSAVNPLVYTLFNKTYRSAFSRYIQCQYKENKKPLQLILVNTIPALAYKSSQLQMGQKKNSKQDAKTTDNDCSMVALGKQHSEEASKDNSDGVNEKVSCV
# Chain of D(2) dopamine receptor (Homo sapiens) (P14416 whole entry, looked up): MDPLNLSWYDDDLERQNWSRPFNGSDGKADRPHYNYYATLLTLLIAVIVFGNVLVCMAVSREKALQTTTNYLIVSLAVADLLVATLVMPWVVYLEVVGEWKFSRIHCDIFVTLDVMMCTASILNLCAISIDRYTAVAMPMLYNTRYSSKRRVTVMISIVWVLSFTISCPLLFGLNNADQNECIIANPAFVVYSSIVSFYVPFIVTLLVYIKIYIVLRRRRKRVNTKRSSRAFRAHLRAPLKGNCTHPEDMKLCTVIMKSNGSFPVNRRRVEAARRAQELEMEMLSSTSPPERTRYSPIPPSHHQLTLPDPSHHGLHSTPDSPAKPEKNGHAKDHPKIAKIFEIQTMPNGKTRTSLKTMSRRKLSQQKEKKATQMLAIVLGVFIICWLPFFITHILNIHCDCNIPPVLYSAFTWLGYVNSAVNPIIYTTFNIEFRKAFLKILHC
# Chain of Muscarinic acetylcholine receptor M1 (Homo sapiens) (P11229 whole entry, looked up): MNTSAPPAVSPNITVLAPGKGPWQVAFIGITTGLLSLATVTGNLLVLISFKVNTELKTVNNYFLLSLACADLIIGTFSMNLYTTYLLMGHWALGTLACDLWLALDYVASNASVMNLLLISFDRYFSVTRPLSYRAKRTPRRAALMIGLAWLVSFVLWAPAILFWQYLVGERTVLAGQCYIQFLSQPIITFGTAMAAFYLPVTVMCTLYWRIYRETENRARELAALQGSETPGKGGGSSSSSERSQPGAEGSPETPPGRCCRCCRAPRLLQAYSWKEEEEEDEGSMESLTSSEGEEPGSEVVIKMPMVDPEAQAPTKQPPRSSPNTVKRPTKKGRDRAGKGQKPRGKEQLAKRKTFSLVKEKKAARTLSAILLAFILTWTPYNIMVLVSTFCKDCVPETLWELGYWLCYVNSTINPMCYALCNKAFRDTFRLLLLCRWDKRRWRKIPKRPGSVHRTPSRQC
# Chain of Gonadotropin-releasing hormone receptor (Homo sapiens) (P30968 whole entry, looked up): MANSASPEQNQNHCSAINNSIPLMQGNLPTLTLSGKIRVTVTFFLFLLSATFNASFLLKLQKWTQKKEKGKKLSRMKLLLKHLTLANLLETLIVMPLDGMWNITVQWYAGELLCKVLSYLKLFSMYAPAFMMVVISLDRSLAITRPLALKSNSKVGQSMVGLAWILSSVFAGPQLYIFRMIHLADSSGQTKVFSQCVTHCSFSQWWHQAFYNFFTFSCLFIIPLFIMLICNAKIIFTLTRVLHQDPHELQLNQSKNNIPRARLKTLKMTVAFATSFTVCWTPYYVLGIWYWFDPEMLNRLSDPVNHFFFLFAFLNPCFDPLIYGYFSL
# Chain of KiSS-1 receptor (Homo sapiens) (Q969F8 whole entry, looked up): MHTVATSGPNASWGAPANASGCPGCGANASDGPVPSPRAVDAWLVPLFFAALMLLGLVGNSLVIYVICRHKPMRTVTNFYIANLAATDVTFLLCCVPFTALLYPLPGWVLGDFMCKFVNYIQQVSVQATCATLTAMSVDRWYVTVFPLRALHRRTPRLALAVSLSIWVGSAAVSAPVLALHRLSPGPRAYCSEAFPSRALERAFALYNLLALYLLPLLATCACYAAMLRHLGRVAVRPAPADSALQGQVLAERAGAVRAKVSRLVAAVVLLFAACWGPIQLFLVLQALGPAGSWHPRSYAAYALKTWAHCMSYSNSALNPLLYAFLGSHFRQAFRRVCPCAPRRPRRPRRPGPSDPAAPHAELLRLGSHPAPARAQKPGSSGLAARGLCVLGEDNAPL
# Chain of Beta-2 adrenergic receptor (Homo sapiens) (P07550 whole entry, looked up): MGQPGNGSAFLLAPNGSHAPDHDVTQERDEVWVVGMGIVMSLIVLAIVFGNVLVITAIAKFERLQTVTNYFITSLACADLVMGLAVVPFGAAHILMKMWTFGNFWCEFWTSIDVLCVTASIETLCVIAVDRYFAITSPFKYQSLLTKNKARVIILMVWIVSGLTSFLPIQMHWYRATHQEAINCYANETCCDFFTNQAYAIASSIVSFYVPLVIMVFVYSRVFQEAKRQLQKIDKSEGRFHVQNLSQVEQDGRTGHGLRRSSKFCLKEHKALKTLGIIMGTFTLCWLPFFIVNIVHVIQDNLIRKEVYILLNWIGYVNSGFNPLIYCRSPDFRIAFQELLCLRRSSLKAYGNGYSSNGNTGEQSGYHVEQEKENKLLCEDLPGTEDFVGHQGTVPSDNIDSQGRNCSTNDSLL
SMILES,Potency [1],Potency [2],Potency [3],Potency [4],Potency [5],Potency [6],Potency [7],Potency [8],Potency [9],Potency [10],Potency [11],Potency [12],Potency [13],Potency [14],Potency [15],Potency [16],Potency [17],Potency [18],Potency [19]
CC(=O)C(=O)O,inactive,inactive,inactive,inactive,inactive,inactive,inactive,inactive,inactive,inactive,inactive,inactive,inactive,inactive,inactive,inactive,inactive,–,–
CC(=O)Nc1c(I)c(NC(C)=O)c(I)c(C(=O)O)c1I,inactive,inactive,inactive,inactive,inactive,inactive,inactive,–,–,–,–,inactive,inactive,inactive,–,–,inactive,inactive,–
Cc1occc(=O)c1O,inactive,inactive,inactive,inactive,inactive,–,inactive,–,inactive,inactive,inactive,inactive,inactive,inactive,inactive,–,inactive,inactive,inactive
N=C(N)c1ccc(OCCCCCOc2ccc(C(=N)N)cc2)cc1,inactive,inactive,inactive,inactive,inactive,inactive,inactive,–,–,–,–,inactive,inactive,inactive,inactive,inactive,inactive,inactive,–
Cc1cn([C@H]2C=C[C@@H](CO)O2)c(=O)[nH]c1=O,inactive,inactive,inactive,inactive,inactive,inactive,inactive,–,–,–,–,inactive,inactive,inactive,inactive,inactive,inactive,inactive,–
CCCCCCCCCCCCCCCCCC(=O)OCC(O)CO (stereo not drawn),inactive,inactive,inactive,inactive,inactive,inactive,inactive,–,inactive,inactive,inactive,inactive,inactive,inactive,inactive,inactive,inactive,inactive,–
COc1ccc(CCC(C)=O)cc1,inactive,inactive,inactive,inactive,inactive,inactive,inactive,inactive,inactive,inactive,inactive,inactive,inactive,inactive,inactive,–,inactive,inactive,inactive
O=C(O)CS,inactive,inactive and 61.6 µM (active),inactive,inactive,inactive,inactive,inactive,–,inactive,inactive,inactive,inactive,inactive,inactive,–,inactive,inactive,inactive,inactive
O=c1[nH]cnc2c1ncn2[C@H]1CC[C@@H](CO)O1,inactive,inactive,inactive,inactive,inactive,inactive,inactive,–,–,–,–,inactive,inactive,inactive,inactive,inactive,inactive,inactive,–
Cc1ccc(N)c([N+](=O)[O-])c1,inactive,inactive,inactive,inactive,inactive,inactive,inactive,–,inactive,inactive,–,inactive,inactive,inactive,inactive,inactive,inactive,inactive,inactive
O=C(O)C(=O)O,inactive,inactive,inactive,inactive,inactive,inactive,inactive,–,inactive,inactive,inactive,inactive,inactive,inactive,–,inactive,inactive,inactive,inactive
CCCCCCCCCCCCCC(=O)O,inactive,inactive,inactive,inactive,inactive,inactive,inactive,inactive,inactive,inactive,inactive,inactive,inactive,inactive,inactive,inactive,inactive,inactive,–
CCCCCCCCCC(=O)OC,inactive,inactive,inactive,inactive,inactive,inactive,inactive,–,inactive,inactive,inactive,inactive,inactive,inactive,inactive,inactive,inactive,inactive,–
CN1CCC[C@H]1c1cccnc1,inactive,inactive,inactive,inactive,inactive,inactive,inactive,–,–,–,–,inactive,inactive,inactive,inactive,inactive,inactive,inactive,–
CC1=CC[C@H]2C[C@@H]1C2(C)C,inactive,inactive,inactive,inactive,inactive,–,inactive,–,inactive,inactive,inactive,inactive,inactive,inactive,inactive,inactive,inactive,inactive,inactive
CC(=O)CCC(=O)O,inactive,inactive,inactive,inactive,inactive,inactive,inactive,–,inactive,inactive,inactive,inactive,inactive,inactive,inactive,inactive,inactive,inactive,inactive
COc1cc(O)c(C(=O)c2ccccc2)cc1S(=O)(=O)O,inactive,inactive,inactive,inactive,inactive,inactive,inactive,–,inactive,–,–,inactive,inactive,inactive,inactive,inactive,inactive,–,inactive
CC(=O)O[C@]1(C(C)=O)CC[C@H]2[C@@H]3C=C(Cl)C4=CC(=O)[C@@H]5C[C@@H]5[C@]4(C)[C@H]3CC[C@@]21C,inactive,inactive,inactive,inactive,inactive,inactive,inactive,–,–,–,–,–,–,inactive,–,inactive,inactive,inactive,–
